# Experimental data taken from paper PMC7862700, “An all-to-all approach to the identification of sequence-specific readers for epigenetic DNA modifications on cytosine”.
# Legend:
# Assay in all cases: DAPPL (digital affinity profiling via proximity ligation, sequencing); 10 mM Tris-HCl pH 7.5, 50 mM NaCl, 1 mM DTT, 4% glycerol, room temperature, 30 min; GST-TFs on glutathione beads, 16-mer random dsDNA library, 0.1% formaldehyde crosslink after washing; high values mean tight binding
# FLI1 = molecular target: T1, FLI1 (Homo sapiens, UniProt Q01543 1-452); settings: protein: recombinant; tags: N-terminal GST; dsDNA, one strand shown
# T1 sequence: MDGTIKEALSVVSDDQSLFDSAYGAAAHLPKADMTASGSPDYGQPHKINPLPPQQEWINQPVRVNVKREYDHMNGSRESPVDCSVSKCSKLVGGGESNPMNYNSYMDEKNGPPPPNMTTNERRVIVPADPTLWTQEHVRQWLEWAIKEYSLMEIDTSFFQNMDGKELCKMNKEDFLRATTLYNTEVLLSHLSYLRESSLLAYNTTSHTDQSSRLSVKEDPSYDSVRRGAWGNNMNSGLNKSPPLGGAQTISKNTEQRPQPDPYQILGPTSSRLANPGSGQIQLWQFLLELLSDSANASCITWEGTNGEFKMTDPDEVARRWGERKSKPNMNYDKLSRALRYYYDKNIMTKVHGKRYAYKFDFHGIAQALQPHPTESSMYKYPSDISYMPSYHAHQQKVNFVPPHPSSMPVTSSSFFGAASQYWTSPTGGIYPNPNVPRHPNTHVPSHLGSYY
# Summary of the method: (§1)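 GST fusions of human transcription factors were expressed in yeast and captured with glutathione beads. Once given DNA barcodes and pooled alongside a tag-only sample, they were incubated for 30 min at room temperature with 200 nmole of a random double-stranded 16-mer DNA library in Tris/NaCl/DTT/glycerol buffer, then washed, crosslinked (0.1% formaldehyde), proximity-ligated, PCR-amplified and sequenced on an Illumina NextSeq500. The binding signal of each hexamer is its read frequency for a factor divided by its frequency for the tag-only sample.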
# ELK1 = molecular target: T2, ELK1 (Homo sapiens, UniProt P19419 1-428); settings: protein: recombinant; tags: N-terminal GST; dsDNA, one strand shown
# T2 sequence: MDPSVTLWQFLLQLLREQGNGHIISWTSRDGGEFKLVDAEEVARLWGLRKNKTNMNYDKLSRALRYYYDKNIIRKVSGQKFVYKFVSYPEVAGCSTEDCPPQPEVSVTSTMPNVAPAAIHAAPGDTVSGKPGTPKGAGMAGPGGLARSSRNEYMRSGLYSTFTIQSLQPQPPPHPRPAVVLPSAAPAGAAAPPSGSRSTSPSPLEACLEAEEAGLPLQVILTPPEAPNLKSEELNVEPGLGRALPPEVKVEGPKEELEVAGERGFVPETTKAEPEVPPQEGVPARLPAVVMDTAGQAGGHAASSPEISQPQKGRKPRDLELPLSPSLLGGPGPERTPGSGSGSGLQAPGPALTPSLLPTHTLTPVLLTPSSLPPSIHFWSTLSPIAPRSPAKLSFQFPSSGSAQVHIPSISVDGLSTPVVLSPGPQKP
# Summary of the method: as §1
# GABPA = molecular target: T3, GABPA (Homo sapiens, UniProt Q06546 1-454); settings: protein: recombinant; tags: N-terminal GST; dsDNA, one strand shown
# T3 sequence: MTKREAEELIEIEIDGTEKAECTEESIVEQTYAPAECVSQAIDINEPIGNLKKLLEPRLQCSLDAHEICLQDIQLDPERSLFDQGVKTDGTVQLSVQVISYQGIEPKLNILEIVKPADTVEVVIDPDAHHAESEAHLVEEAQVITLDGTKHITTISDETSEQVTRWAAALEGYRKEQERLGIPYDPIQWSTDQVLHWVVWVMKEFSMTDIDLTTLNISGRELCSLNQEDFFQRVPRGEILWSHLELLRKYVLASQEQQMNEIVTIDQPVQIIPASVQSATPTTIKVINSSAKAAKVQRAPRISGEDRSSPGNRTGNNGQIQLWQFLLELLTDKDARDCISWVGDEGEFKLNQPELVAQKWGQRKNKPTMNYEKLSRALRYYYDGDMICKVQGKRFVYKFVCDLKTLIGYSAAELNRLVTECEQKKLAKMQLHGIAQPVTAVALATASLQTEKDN
# Summary of the method: as §1
# ERG = molecular target: T4, ERG (Homo sapiens, UniProt P11308 1-479); settings: protein: recombinant; tags: N-terminal GST; dsDNA, one strand shown
# T4 sequence: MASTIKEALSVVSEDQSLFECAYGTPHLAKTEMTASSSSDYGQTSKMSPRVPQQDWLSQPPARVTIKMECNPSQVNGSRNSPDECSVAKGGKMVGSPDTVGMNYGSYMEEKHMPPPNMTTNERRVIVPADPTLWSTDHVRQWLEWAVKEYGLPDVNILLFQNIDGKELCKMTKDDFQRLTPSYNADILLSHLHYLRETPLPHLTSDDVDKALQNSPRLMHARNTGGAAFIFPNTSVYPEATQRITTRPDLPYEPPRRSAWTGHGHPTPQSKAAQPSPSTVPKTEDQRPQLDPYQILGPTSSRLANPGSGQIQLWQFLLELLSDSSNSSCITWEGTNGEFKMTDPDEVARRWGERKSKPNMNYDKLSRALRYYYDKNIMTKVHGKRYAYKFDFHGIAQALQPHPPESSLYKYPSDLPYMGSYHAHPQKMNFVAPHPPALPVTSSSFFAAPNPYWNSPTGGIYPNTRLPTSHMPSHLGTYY
# Summary of the method: as §1
# ELF1 = ELF1 (Homo sapiens, UniProt P32519 1-619); settings: protein: recombinant; tags: N-terminal GST; dsDNA, one strand shown
# ELF1, sequence (P32519 whole entry): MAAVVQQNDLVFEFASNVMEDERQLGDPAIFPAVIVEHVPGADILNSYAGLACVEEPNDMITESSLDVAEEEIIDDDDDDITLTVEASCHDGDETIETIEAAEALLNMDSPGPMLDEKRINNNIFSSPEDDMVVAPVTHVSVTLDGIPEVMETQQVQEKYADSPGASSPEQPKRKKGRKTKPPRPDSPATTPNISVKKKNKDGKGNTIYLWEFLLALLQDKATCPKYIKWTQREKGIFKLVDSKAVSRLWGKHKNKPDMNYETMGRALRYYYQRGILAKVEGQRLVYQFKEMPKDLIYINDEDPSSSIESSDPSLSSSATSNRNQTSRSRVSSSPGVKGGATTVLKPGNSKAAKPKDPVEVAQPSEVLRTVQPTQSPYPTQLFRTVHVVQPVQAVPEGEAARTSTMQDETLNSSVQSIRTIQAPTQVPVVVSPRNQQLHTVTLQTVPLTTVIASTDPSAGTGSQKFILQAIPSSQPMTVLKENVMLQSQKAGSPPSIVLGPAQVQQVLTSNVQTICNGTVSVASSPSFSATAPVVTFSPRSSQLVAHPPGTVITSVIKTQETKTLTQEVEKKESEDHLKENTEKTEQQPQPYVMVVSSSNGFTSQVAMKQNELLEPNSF
# Summary of the method: as §1
# EHF = molecular target: T5, EHF (Homo sapiens, UniProt Q9NZC4 1-300); settings: protein: recombinant; tags: N-terminal GST; dsDNA, one strand shown
# T5 sequence: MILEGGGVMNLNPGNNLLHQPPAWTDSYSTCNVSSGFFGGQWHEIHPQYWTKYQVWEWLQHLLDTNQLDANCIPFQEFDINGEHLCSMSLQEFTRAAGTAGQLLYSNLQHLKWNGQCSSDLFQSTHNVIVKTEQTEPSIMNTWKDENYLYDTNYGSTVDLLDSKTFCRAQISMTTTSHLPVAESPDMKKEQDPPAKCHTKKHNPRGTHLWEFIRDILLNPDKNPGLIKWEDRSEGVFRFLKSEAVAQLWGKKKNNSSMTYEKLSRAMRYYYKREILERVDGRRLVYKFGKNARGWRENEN
# Summary of the method: as §1
# SPI1 = SPI1 (Homo sapiens, UniProt P17947 1-270); settings: protein: recombinant; tags: N-terminal GST; dsDNA, one strand shown
# Summary of the method: as §1
# SPIB = SPIB (Homo sapiens, UniProt Q01892 1-262); settings: protein: recombinant; tags: N-terminal GST; dsDNA, one strand shown
# SPIB, sequence (Q01892 whole entry): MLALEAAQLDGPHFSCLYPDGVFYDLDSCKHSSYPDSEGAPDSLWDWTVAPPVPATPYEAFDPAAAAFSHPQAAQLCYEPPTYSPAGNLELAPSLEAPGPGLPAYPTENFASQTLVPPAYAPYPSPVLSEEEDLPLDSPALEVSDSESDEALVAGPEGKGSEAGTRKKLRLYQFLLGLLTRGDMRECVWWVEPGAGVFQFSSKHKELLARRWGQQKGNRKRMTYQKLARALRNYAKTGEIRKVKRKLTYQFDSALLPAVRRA
# Summary of the method: as §1
# ELK3 = molecular target: T6, ELK3 (Homo sapiens, UniProt P41970 1-407); settings: protein: recombinant; tags: N-terminal GST; dsDNA, one strand shown
# T6 sequence: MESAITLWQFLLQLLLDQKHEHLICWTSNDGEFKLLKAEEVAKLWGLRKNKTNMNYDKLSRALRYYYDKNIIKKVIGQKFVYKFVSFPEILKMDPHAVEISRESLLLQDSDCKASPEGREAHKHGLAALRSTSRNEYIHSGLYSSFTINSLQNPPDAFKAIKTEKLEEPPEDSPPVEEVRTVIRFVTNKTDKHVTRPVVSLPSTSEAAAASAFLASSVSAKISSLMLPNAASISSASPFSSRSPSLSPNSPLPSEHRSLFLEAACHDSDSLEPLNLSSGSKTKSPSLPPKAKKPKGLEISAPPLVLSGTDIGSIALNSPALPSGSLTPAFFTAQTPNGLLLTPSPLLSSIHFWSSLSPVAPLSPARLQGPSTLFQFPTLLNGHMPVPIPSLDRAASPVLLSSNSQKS
# Summary of the method: as §1
# FEV = molecular target: T7, FEV (Homo sapiens, UniProt Q99581 1-238); settings: protein: recombinant; tags: N-terminal GST; dsDNA, one strand shown
# T7 sequence: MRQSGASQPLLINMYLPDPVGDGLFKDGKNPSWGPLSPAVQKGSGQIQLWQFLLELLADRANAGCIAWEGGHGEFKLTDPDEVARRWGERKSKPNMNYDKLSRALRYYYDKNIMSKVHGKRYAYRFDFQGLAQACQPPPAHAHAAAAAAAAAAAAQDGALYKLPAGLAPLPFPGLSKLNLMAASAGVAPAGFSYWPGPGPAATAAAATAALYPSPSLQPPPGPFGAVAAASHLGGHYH
# Summary of the method: as §1
# ETV5 = ETV5 (Homo sapiens, UniProt P41161 1-510); settings: protein: recombinant; tags: N-terminal GST; dsDNA, one strand shown
# ETV5, sequence (P41161 whole entry): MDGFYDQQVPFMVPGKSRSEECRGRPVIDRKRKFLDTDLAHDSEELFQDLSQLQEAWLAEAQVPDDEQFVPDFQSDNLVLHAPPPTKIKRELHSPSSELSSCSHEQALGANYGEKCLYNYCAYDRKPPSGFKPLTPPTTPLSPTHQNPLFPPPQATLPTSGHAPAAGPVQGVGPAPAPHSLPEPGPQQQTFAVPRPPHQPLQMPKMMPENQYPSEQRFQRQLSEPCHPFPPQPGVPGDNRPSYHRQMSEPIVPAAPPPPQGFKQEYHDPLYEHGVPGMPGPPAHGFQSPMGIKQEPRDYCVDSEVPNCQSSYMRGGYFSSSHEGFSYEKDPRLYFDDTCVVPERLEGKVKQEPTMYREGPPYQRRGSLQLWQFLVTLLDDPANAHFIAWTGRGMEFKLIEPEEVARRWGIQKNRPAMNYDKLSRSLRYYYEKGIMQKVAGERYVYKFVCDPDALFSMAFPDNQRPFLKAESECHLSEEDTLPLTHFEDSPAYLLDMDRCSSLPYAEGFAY
# Summary of the method: as §1
# HSF1 = HSF1 (Homo sapiens, UniProt Q00613 1-529); settings: protein: recombinant; tags: N-terminal GST; chain copies: 3; dsDNA, one strand shown
# HSF1, sequence (Q00613 whole entry): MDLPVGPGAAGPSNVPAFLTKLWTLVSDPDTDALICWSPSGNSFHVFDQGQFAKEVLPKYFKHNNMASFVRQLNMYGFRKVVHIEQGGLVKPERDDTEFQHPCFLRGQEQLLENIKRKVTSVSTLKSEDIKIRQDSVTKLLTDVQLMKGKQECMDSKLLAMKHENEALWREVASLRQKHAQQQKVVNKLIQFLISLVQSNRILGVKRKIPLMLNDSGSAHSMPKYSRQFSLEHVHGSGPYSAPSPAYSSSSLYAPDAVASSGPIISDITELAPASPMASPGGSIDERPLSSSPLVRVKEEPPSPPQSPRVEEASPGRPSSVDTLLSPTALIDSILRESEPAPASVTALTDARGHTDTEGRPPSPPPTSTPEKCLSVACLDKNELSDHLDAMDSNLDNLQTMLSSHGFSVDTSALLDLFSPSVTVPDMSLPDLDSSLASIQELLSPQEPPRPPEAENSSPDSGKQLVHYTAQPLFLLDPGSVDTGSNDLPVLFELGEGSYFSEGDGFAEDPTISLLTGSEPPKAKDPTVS
# Summary of the method: as §1
# SPIC = molecular target: T8, SPIC (Homo sapiens, UniProt Q8N5J4 1-248); settings: protein: recombinant; tags: N-terminal GST; dsDNA, one strand shown
# T8 sequence: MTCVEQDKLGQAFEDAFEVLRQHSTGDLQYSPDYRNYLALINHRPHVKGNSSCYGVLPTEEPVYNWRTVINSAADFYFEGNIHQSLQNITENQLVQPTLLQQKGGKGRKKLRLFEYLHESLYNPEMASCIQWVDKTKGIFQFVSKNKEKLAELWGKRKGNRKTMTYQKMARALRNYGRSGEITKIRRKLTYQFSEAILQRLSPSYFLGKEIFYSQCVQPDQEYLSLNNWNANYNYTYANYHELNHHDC
# Summary of the method: as §1
# ELF4 = ELF4 (Homo sapiens, UniProt Q99607 1-663); settings: protein: recombinant; tags: N-terminal GST; dsDNA, one strand shown
# ELF4, sequence (Q99607 whole entry): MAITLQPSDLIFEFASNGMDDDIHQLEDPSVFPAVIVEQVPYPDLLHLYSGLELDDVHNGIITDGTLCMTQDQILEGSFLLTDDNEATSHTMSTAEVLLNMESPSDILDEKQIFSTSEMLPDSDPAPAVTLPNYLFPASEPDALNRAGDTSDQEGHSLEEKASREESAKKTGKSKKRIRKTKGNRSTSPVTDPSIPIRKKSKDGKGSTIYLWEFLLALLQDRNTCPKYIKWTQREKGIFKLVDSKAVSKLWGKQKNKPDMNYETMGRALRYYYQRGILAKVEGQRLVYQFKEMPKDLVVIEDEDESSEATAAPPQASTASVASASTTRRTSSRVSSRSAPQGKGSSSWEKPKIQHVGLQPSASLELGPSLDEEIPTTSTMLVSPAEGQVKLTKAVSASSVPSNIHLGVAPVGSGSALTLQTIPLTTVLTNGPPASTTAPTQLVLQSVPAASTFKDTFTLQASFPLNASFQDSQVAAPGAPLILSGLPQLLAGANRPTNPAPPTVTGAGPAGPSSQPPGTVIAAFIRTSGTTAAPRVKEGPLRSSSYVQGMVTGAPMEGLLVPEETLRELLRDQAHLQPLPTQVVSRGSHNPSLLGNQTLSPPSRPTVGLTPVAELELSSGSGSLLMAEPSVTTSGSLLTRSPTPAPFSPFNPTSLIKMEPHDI
# Summary of the method: as §1
# ELK4 = molecular target: T9, ELK4 (Homo sapiens, UniProt P28324-2 1-405); settings: protein: recombinant; tags: N-terminal GST; dsDNA, one strand shown
# T9 sequence: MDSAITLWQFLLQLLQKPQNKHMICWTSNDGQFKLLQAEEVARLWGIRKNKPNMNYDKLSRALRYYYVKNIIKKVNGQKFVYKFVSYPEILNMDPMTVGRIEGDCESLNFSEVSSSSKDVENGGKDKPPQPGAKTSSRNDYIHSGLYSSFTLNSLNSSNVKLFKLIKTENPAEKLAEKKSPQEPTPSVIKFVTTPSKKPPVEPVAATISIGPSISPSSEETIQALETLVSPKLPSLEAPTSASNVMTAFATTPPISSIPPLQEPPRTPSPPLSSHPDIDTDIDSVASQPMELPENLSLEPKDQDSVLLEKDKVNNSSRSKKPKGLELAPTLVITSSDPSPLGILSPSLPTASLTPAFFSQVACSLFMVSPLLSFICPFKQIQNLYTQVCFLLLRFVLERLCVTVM
# Summary of the method: as §1
# ETV2 = molecular target: T10, ETV2 (Homo sapiens, UniProt O00321 1-342); settings: protein: recombinant; tags: N-terminal GST; dsDNA, one strand shown
# T10 sequence: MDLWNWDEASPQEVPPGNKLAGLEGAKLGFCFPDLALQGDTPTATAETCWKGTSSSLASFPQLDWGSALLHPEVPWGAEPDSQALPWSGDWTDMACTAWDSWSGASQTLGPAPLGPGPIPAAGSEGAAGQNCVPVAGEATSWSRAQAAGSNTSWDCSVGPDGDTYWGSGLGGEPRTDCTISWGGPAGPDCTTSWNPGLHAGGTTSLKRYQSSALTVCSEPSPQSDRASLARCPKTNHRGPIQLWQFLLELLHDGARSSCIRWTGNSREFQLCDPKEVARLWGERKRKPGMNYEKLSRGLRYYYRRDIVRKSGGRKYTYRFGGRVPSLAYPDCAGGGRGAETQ
# Summary of the method: as §1
# ELF3 = molecular target: T11, ELF3 (Homo sapiens, UniProt P78545 1-371); settings: protein: recombinant; tags: N-terminal GST; dsDNA, one strand shown
# T11 sequence: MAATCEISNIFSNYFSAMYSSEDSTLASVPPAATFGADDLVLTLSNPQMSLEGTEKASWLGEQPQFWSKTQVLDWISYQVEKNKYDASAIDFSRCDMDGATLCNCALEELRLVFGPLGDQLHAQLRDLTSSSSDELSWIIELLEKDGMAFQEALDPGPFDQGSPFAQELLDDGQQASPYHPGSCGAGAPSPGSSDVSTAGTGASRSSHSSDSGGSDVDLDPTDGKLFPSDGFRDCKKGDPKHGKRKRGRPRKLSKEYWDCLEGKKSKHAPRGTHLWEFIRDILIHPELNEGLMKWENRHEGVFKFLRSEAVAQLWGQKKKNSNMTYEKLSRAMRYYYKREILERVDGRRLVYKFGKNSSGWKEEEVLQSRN
# Summary of the method: as §1
# CRX = CRX (Homo sapiens, UniProt O43186 1-299); settings: protein: recombinant; tags: N-terminal GST; dsDNA, one strand shown
# CRX, sequence (O43186 whole entry): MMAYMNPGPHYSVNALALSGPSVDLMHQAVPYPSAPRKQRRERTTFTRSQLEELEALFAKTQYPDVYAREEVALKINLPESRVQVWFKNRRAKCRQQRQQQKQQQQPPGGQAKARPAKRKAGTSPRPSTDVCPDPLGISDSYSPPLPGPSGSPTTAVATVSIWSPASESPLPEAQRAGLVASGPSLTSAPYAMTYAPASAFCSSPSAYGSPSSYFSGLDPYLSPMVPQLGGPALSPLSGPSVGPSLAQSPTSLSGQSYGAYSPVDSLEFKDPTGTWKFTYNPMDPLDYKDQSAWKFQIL
# Summary of the method: as §1
# ETV1 = ETV1 (Homo sapiens, UniProt P50549 1-477); settings: protein: recombinant; tags: N-terminal GST; dsDNA, one strand shown
# ETV1, sequence (P50549 whole entry): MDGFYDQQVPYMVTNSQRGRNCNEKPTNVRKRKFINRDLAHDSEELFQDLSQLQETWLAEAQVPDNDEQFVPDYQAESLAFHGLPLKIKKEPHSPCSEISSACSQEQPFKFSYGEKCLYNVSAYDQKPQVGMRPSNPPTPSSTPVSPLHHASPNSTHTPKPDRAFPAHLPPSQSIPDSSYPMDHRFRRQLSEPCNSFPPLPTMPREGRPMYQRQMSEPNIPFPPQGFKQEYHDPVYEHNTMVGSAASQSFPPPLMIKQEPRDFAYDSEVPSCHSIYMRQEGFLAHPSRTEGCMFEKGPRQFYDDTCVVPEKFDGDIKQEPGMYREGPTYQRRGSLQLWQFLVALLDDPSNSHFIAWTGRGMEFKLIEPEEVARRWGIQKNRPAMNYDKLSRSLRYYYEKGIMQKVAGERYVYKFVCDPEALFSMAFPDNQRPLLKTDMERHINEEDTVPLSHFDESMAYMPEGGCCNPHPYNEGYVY
# Summary of the method: as §1
sequence,measurement,setting,value
CGAACA,binding signal,FLI1,"1.09 fold enrichment (6-mer frequency, TF over GST control)"
same,binding signal,ELK1,"1.08 fold enrichment (6-mer frequency, TF over GST control)"
same,binding signal,GABPA,"1.11 fold enrichment (6-mer frequency, TF over GST control)"
same,binding signal,ERG,"1.11 fold enrichment (6-mer frequency, TF over GST control)"
same,binding signal,ELF1,"1.13 fold enrichment (6-mer frequency, TF over GST control)"
same,binding signal,EHF,"1.14 fold enrichment (6-mer frequency, TF over GST control)"
same,binding signal,SPI1,"1.15 fold enrichment (6-mer frequency, TF over GST control)"
same,binding signal,SPIB,"1.19 fold enrichment (6-mer frequency, TF over GST control)"
same,binding signal,ELK3,"1.09 fold enrichment (6-mer frequency, TF over GST control)"
same,binding signal,FEV,"1.06 fold enrichment (6-mer frequency, TF over GST control)"
same,binding signal,ETV5,"1.14 fold enrichment (6-mer frequency, TF over GST control)"
same,binding signal,HSF1,"1.76 fold enrichment (6-mer frequency, TF over GST control)"
same,binding signal,SPIC,"1.11 fold enrichment (6-mer frequency, TF over GST control)"
same,binding signal,ELF4,"1.19 fold enrichment (6-mer frequency, TF over GST control)"
same,binding signal,ELK4,"1.17 fold enrichment (6-mer frequency, TF over GST control)"
same,binding signal,ETV2,"1.22 fold enrichment (6-mer frequency, TF over GST control)"
same,binding signal,ELF3,"1.2 fold enrichment (6-mer frequency, TF over GST control)"
same,binding signal,CRX,"1.1 fold enrichment (6-mer frequency, TF over GST control)"
same,binding signal,ETV1,"1.1 fold enrichment (6-mer frequency, TF over GST control)"
